This passage reports outcome results from PubChem BioAssay AID720712 (NMMLSC, 2013).

Molecules are shown by their SMILES. Active and inactive are the calls of the source.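 The calls were made as follows: active = EC50 at most 10 µM with response changing by at least 30 points across doses, from an acceptable curve fit; inactive = the rest.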

The target of this experiment is Cell division control protein 42 homolog (Homo sapiens) (UniProt P60953). Put plainly: blockade of fluorescent GTP loading onto wildtype Cdc42 – biochemical, compound preincubation comparison, flow cytometry beads, Bodipy-FL-GTP, mechanism study for Ras-family GTPase inhibitor project, late-stage follow-up (AID 720712). As to conditions: GST-Cdc42 beads, Bodipy-FL-GTP binding, EDTA, protocol B; series mostly up to 100 µM.
Chain of Cell division control protein 42 homolog (Homo sapiens) (P60953 whole entry, looked up): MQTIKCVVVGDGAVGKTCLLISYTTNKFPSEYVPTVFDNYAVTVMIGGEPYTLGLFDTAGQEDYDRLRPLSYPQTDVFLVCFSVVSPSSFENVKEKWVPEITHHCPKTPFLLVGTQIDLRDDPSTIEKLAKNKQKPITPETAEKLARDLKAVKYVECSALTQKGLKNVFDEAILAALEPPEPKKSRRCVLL

Turning to `CC1(C)Cc2c(sc(NC(=S)NC(=O)c3ccc(N=[N+]=[N-])cc3)c2C(=O)O)CO1`, the compound was classed as inactive.

As for `CC1(C)Cc2c(sc(NC(=S)NC(=O)c3cccc(N=[N+]=[N-])c3)c2C(=O)O)CO1`, the result was inactive.
